From PubChem BioAssay AID1347055 (National Center for Advancing Translational Sciences (NCATS), 2019)
Hit rate of the full screen: of about 54,000 compounds, about 120 (0.22%) were called active. Roughly 8% stayed inconclusive and do not appear here. Only a selection was taken, and actives are over-represented in it overall. Unmarked numbers belong to inactive results. Calls follow the shape of the dose curve; as a rule, active = well fitted inhibition curve with a large enough effect; inconclusive = small, poorly fitted or top-dose-only effect, or effect the other way; inactive = flat fitted curve, though single readings scatter.

target: Fumarate hydratase, mitochondrial (Homo sapiens) (UniProt P07954); test: Identification of activators of human fumarate hydratase by quantitative high-throughput screening; settings: FH coupled MDH/diaphorase resazurin fluorescence, 15 min; series mostly up to 79.9 µM; activity change, negative = inhibition: at the top concentration; also: the screen sought activators but most active calls are inhibition curves; nearly all actives have a fitted effect of over 45% in size
Sequence (P07954 whole entry, looked up): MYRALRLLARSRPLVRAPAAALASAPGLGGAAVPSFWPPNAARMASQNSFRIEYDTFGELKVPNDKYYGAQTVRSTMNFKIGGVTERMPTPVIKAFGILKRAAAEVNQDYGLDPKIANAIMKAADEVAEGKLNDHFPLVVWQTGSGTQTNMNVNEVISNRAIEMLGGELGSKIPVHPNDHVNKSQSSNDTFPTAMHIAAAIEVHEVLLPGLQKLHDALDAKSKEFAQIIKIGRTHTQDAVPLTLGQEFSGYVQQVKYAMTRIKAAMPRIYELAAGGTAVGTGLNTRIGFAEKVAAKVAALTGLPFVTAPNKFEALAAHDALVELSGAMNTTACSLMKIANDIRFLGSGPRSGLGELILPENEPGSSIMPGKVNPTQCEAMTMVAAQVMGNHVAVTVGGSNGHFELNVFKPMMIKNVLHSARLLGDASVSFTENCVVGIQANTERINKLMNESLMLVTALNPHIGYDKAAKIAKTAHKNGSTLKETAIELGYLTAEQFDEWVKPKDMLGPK
Text: Fumarate hydratase (FH) is a metabolic enzyme that is part of the Krebs-cycle, and reversibly catalyzes the hydration of fumarate to malate. Mutations of the FH gene have been associated with fumarate hydratase deficiency (FHD), hereditary leiomyomatosis, renal cell cancer (HLRCC), and other diseases. Currently there are no high-quality small molecule probes for studying human fumarate hydratase. To address this, we developed a quantitative high throughput screening (qHTS) FH assay and screened a total of 57,037 compounds in dose-response. While no inhibitors of FH were confirmed, a series of phenyl-pyrrolo-pyrimidine-diones (12 compounds) were identified as activators of human fumarate hydratase. […] The binding of two compounds from the series to human fumarate hydratase was confirmed by microscale thermophoresis. The low hit rate in this screening campaign confirmed that FH is a "tough target" to modulate, and the small molecule activators of human fumarate hydratase reported here may serve as a starting point for further optimization and development into cellular probes of human FH and potential drug candidates.
For primary high-throughput screen, 3 ul of FH solution (containing 13.33nM human fumarate hydratase, 13.33IU/ml malic dehydrogenase, 0.2mM NAD, 0.067mg/ml diaphorase and 0.067mM resazurin in the assay buffer (50 mM Tris pH 8.0, 5 mM MgCl2, 0.01% Brij 3) was dispensed into each well in a black solid bottom 1536-well assay plate (Greiner Bio-One) using a BioRAPTR FRD dispenser (Beckman Coulter, Brea, CA). A 1536-well pintool dispenser outfitted with 20 nl pins (Wako Automation, San Diego, CA) was used to transfer 20 nL of DMSO-solubilized compound (Cherrypick plates) to each 1536-well assay plate. Each compound was screened at five concentrations: 15 nM, 151 nM, 1.5 uM, 15.4 uM, 76.9 uM. Following compound transfer, plates were incubated in room temperature for 10 minutes. 1 uL of substrate solution containing fumaric acid (160 uM) was dispensed via BioRAPTR FRD to initiate the reaction. Plates were immediately transferred to a ViewLux microplate imager (PerkinElmer, Waltham, MA), and any resulting resorufin fluorescence was measured (exitation/emission, 525/598 nm) at 0 and 15 minutes. The exposure time is 1 second. Fluorescence from each well was normalized using enzyme-free and DMSO-treated control wells on each plate, and changes in fluorescence (delta RFU) were calculated using the difference in fluorescent signal for each well at 15 minutes versus 0 minutes.
% is scaled to controls: 0 for no effect and ±100 for the full control effect.

Row | SMILES | activity change, negative = inhibition
1 | Cc1cc(Br)ccc1NC(=O)Cn1cnc2sc(C)c(S(=O)(=O)N3CCN(C)CC3)c2c1=O | 3.35%
2 | Cc1ccc(-c2nnc3c4ccccc4c(C)nn23)cc1NC(=O)c1cccc(Br)c1 | 3.86%
3 | C[C@@H]1COCCN1c1cc(C2(S(C)(=O)=O)CC2)nc(-c2cccc3[nH]ccc23)n1 | -3.26%
4 | CC(C)C1=CC2C(CC[C@]2(C)O)[C@](C)(O)CC1 (some centres not stated) | -0.171%
5 | Cc1cc2nn(-c3ccc(Cl)cc3)nc2cc1NC(=O)C(C)C | -5.15%
6 | COc1ccc(CCNc2ncnc3c2cnn3-c2ccc(C)cc2)cc1 | -5.98%
7 | CCOc1ccc(CNC(=O)c2cc(-c3ccc(Cl)s3)nc3ccccc23)cc1 | 12.2%
8 | COc1ccc(-c2cn3c(C)c(C(=O)Nc4cc(C)cc(C)c4)sc3n2)cc1 | -2.84%
9 | CC(CCC1(O)OC2CC3C4CC=C5C[C@@H](O[C@@H]6O[C@H](CO)[C@@H](O[C@@H]7O[C@@H](C)[C@H](O)[C@@H](O)[C@H]7O)[C@H](O)[C@H]6O[C@@H]6O[C@@H](C)[C@H](O)[C@@H](O)[C@H]6O)CC[C@]5(C)C4CC[C@]3(C)[C@@]2(O)[C@@H]1C)CO[C@@H]1O[C@H](CO)[C@@H](O)[C@H](O)[C@H]1O (some centres not stated) | 0.389% [at 20.6 µM]
10 | COC(=O)c1cc(Cl)c(NC(C)=O)cc1OC | -1% [at 53.3 µM]
11 | CC1(C)C[C@H]2C3=CCC4[C@@]5(C)CC[C@H](O[C@H]6O[C@H](C(=O)O)[C@@H](O)[C@H](O)[C@H]6O[C@H]6O[C@H](CO)[C@@H](O)[C@H](O)[C@H]6O[C@@H]6O[C@H](CO)[C@@H](O)[C@H](O)[C@H]6O)[C@](C)(CO)C5CC[C@@]4(C)[C@]3(C)CC[C@@]2(C)[C@H](O[C@@H]2OC[C@H](O)[C@H](OC3O[C@H](CO)[C@@H](O)[C@H](O)[C@H]3O)[C@H]2O)[C@@H]1O (some centres not stated) | 17.6% [at 13.5 µM]
12 | O=C(CN1C(=O)COc2ccc(S(=O)(=O)N3CCOCC3)cc21)N1CCN(c2cccc(Cl)c2)CC1 | -5.4%
13 | CCOc1ccc(/C=C(\C#N)c2nc3ccccc3c(=O)[nH]2)cc1OC | -13.3%
14 | COc1cc(O)c(C(=O)CCc2ccc(O)cc2)c(O[C@@H]2O[C@H](CO)[C@@H](O)[C@H](O)[C@H]2O)c1 | -13.3% [at 53.3 µM]
15 | CC(C)CC(=O)O[C@@H]1O[C@H](CO)[C@@H](O[C@H]2O[C@H](C)[C@@H](N[C@H]3C=C(CO)[C@@H](O[C@H]4O[C@H](CO)[C@@H](O[C@H]5O[C@H](CO)[C@@H](O[C@H]6O[C@H](CO)[C@@H](O)[C@H](O)[C@H]6O)[C@H](O)[C@H]5O)[C@H](O)[C@H]4O)[C@H](O)[C@H]3O)[C@H](O)[C@H]2O)[C@H](O)[C@H]1O | 8.78% [at 20.6 µM]
16 | COc1ccc(Cn2ccnc2SCC(=O)Nc2ccc3c(c2)OCO3)cc1 | -2.17%
17 | [N-]=[N+]=N[C@]1(CO)O[C@@H](n2ccc(N)nc2=O)[C@@H](O)[C@@H]1O | -0.769%
18 | NC(=O)c1cnc(NCCc2ccc(O)c(Cl)c2)nc1NCc1ccccc1 | -22.4%
19 | Cc1ccc(S(=O)(=O)N2CCC(C(=O)Nc3cc(C)ccc3C)CC2)cc1 | -35.1%
20 | COc1cccc(C(=O)NCc2ccc3c(c2)CCN3C(=O)c2ccncc2)c1 | -7.2%
21 | Clc1ccc2ncc(-c3cccc(NC4CCNCC4)n3)n2c1 | 5.21%
22 | CNC(=O)c1ccccc1Nc1nc(Nc2ccc3c(c2OC)CCC[C@@H](N2CCN(CCO)CC2)C3)ncc1Cl | -3.28%
